According to PubChem BioAssay:
Several values for one entry are separate records, joined by “and”; a condition that tells them apart may be missing. Identical values can stand only once. Inconclusive results are not listed. Activity calls are given as the source filed them.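 The calls were made as follows, unless noted: active = normalized viability below 100% at a tested concentration; inactive = the rest.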

Legend:
[1] = drug combination growth inhibition, ovarian cancer – cell-based, oncology-focused library, rucaparib conditional, profiling panel (AID 1508598); conditions: patient-derived ovarian cancer cells, CellTiter-Glo viability, 144 h, stronger effect = lower value
[2] = viability loss in pontine glioma line – cell-based, SU-DIPG-XVII, MIPE5.0, CellTiter-Glo, qHTS, dose response (AID 1347060; cut-off not given, nearly all actives have AC50 up to about 26 µM;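 as to AC50: cells exposed to compound for 48 hours before viability readout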); conditions: CellTiter-Glo ATP luminescence
[3] = viability loss in pontine glioma line – cell-based, SU-DIPG-XIII, MIPE4.0, CellTiter-Glo, qHTS, dose response (AID 1347061; cut-off not given, nearly all actives have AC50 up to about 37 µM;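 also: cells exposed to compound for 48 hours before readout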); conditions: CellTiter-Glo ATP luminescence
[4] = viability loss in pontine glioma line – cell-based, JHH-DIPG-1, MIPE4.0, CellTiter-Glo, qHTS, dose response (AID 1347062; cut-off not given, nearly all actives have AC50 up to about 27 µM;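 as to AC50: cells exposed to compound for two days before readout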); conditions: JHH-DIPG-1 viability, CellTiter-Glo ATP luminescence
[5] = viability loss in pontine glioma line – cell-based, SU-DIPG-IV, MIPE4.0, CellTiter-Glo, qHTS, dose response (AID 1347063; cut-off not given, nearly all actives have AC50 up to about 30 µM;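 also: compound exposure lasted 48 hours before the viability readout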); conditions: CellTiter-Glo ATP luminescence
[6] = viability loss in pontine glioma line – cell-based, SU-DIPG-XIII, MIPE5.0, CellTiter-Glo, qHTS, dose response (AID 1347064; cut-off not given, nearly all actives have AC50 up to about 23 µM;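 as to AC50: cells exposed to compound for 48 hours before the viability read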); conditions: CellTiter-Glo ATP luminescence
[7] = viability loss in pontine glioma line – cell-based, SU-DIPG-XXV, MIPE5.0, CellTiter-Glo, qHTS, dose response (AID 1347065; cut-off not given, nearly all actives have AC50 up to about 26 µM;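 also: cells exposed to compound for 48 hours before ATP readout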); conditions: CellTiter-Glo ATP luminescence
[8] = growth inhibition of DIPG cells – cell-based, MIPE4.0 library, CellTiter-Glo luminescence, qHTS (AID 1347066; cut-off not given, nearly all actives have AC50 up to about 30 µM;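 also: cells exposed to compound for 48 hours before readout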); conditions: SU-DIPG-VI viability, CellTiter-Glo ATP luminescence
[9] = JHH-DIPG-1 glioma cell viability, MIPE5.0 library, CellTiter-Glo luminescence, qHTS (AID 1347067; cut-off not given, nearly all actives have AC50 up to about 26 µM;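 also: cells exposed to compound for 48 hours before readout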); conditions: JHH-DIPG-1 glioma viability, CellTiter-Glo ATP luminescence
[10] = growth inhibition of DIPG cells – cell-based, MIPE5.0 library, qHTS (AID 1347068; cut-off not given, nearly all actives have IC50 up to about 30 µM;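 as to IC50: cells exposed to compound for 48 hours before viability readout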); conditions: SU-DIPG-XXV viability
[11] = viability loss with induced miR-34 in A549 – imaging, A549 dox-inducible miR-34, nuclei and caspase counts, primary screen (AID 1347080;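 active = compounds whose cell count with miR-34 switched on is under 0.7 times the count with it off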); conditions: A549 miR-34 inducible, Hoechst nuclei count, 48 h
[12] = compounds altering HSF1 focus formation in cells – imaging, Selleck Cancer Library (AID 1347162; in the data active = plate-normalised HSF1 focus index below about 0.46); conditions: human cells, HSF1 nuclear foci imaging, at 10 µM; SSMD: measured here: HSF1 foci SSMD mean; cell count: measured here: cell number; plate-normalised HSF1 focus index: stronger effect = lower value
[13] = MELAS cybrid and Rieske KO viability enhancers – cell-based, MELAS cybrids, Rieske KO mouse fibroblasts, CellTiter-Glo, primary screen (AID 1508586;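 active = mean z-score across replicates of 1.96 or higher in either the MELAS or the Rieske mutant cell line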;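 also: z relative to plate mean and SD of compound and empty wells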); conditions: low glucose
[14] = galactose survival enhancers in mitochondrial complex I cybrids – cell-based, galactose medium, ATP luminescence, primary screen (AID 1645843;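 active = z-score of at least 1.8 in each of two replicates, scored against plate mean and spread of sample wells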;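 also: positive z means more ATP and so rescue of galactose-driven cybrid death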); conditions: complex I mutant cybrid cells, 72 h, stronger effect = higher value
[15] = at 0.0781 µM, OCI-P5x cells, with rucaparib 20 µM, 100% = cells with rucaparib alone
[16] = at 0.0781 µM, OCI-P5x cells, without rucaparib
[17] = at 0.313 µM, OCI-C5x cells, with rucaparib 10 µM, 100% = cells with rucaparib alone
[18] = at 0.313 µM, OCI-C5x cells, without rucaparib
[19] = at 0.313 µM, OCI-P5x cells, with rucaparib 20 µM, 100% = cells with rucaparib alone
[20] = at 0.313 µM, OCI-P5x cells, without rucaparib
[21] = at 1.25 µM, OCI-C5x cells, with rucaparib 10 µM, 100% = cells with rucaparib alone
[22] = at 1.25 µM, OCI-C5x cells, without rucaparib
[23] = at 1.25 µM, OCI-P5x cells, with rucaparib 20 µM, 100% = cells with rucaparib alone
[24] = at 1.25 µM, OCI-P5x cells, without rucaparib
[25] = at 5 µM, OCI-C5x cells, with rucaparib 10 µM, 100% = cells with rucaparib alone
[26] = at 5 µM, OCI-C5x cells, without rucaparib
[27] = at 5 µM, OCI-P5x cells, with rucaparib 20 µM, 100% = cells with rucaparib alone
[28] = at 5 µM, OCI-P5x cells, without rucaparib
[29] = stronger effect = lower value, cell number ratio, induced over uninduced
[30] = measured here: relative caspase fold change +Dox/-Dox
[31] = measured here: total cells with miR-34 induction, stronger effect = lower value
[32] = measured here: total cells without miR-34 induction
[33] = MELAS cybrid survival, CellTiter-Glo 48 h, stronger effect = higher value
[34] = Rieske KO mouse fibroblast survival, CellTiter-Glo 72 h

Cn1c(=O)c(F)c(Nc2ccc(I)cc2F)c2c(=O)n(C[C@@H](O)CO)cnc21
active: viability [1, 15] 54.4% | viability [1, 16] 64.1% | viability [1, 17] 86.7% | viability [1, 18] 88.4% | viability [1, 19] 43.7% | viability [1, 20] 47.9% | viability [1, 21] 58.9% | viability [1, 22] 92.3% | viability [1, 23] 34.4% | viability [1, 24] 38.4% | viability [1, 25] 49.3% | viability [1, 26] 61.2% | viability [1, 27] 2.17% | viability [1, 28] 26.7%

C=CC(=O)Nc1cccc(Oc2nc(Nc3ccc(N4CCN(C)CC4)cc3OC)ncc2Cl)c1
active: AC50 [2] 3320 nM | AC50 [4] 20900 nM | AC50 [5] 14800 nM | AC50 [6] 6610 nM | AC50 [7] 4170 nM | AC50 [8] 16600 nM | AC50 [9] 8330 nM | IC50 [10] 2630 nM | viability [1, 22] 45.1% | viability [1, 24] 94.6% | viability [1, 25] 91.6% | viability [1, 28] 67.9%
5250: cell count [11, 32]
4420: cell count [11, 31]
0.924: fold change [11, 30]
0.584: z-score [13, 34]
-3.65: SSMD [12]
inactive: outcome [3] | fold change [11, 29] 0.841 | plate-normalised HSF1 focus index [12] 0.843 | z-score [13, 33] -0.337 | viability ([1]; at 0.000305 µM, OCI-C5x cells, with rucaparib 10 µM, 100% = cells with rucaparib alone) 115% | viability ([1]; at 0.000305 µM, OCI-C5x cells, without rucaparib) 104% | viability ([1]; at 0.000305 µM, OCI-P5x cells, with rucaparib 20 µM, 100% = cells with rucaparib alone) 114% | viability ([1]; at 0.000305 µM, OCI-P5x cells, without rucaparib) 112% | viability ([1]; at 0.00122 µM, OCI-C5x cells, with rucaparib 10 µM, 100% = cells with rucaparib alone) 117% | viability ([1]; at 0.00122 µM, OCI-C5x cells, without rucaparib) 120% | viability ([1]; at 0.00122 µM, OCI-P5x cells, with rucaparib 20 µM, 100% = cells with rucaparib alone) 108% | viability ([1]; at 0.00122 µM, OCI-P5x cells, without rucaparib) 114% | viability ([1]; at 0.00488 µM, OCI-C5x cells, with rucaparib 10 µM, 100% = cells with rucaparib alone) 107% | viability ([1]; at 0.00488 µM, OCI-C5x cells, without rucaparib) 118% | viability ([1]; at 0.00488 µM, OCI-P5x cells, with rucaparib 20 µM, 100% = cells with rucaparib alone) 119% | viability ([1]; at 0.00488 µM, OCI-P5x cells, without rucaparib) 118% | viability ([1]; at 0.0195 µM, OCI-C5x cells, with rucaparib 10 µM, 100% = cells with rucaparib alone) 115% | viability ([1]; at 0.0195 µM, OCI-C5x cells, without rucaparib) 112% | viability ([1]; at 0.0195 µM, OCI-P5x cells, with rucaparib 20 µM, 100% = cells with rucaparib alone) 108% | viability ([1]; at 0.0195 µM, OCI-P5x cells, without rucaparib) 118% | viability ([1]; at 0.0781 µM, OCI-C5x cells, with rucaparib 10 µM, 100% = cells with rucaparib alone) 119% | viability ([1]; at 0.0781 µM, OCI-C5x cells, without rucaparib) 116% | viability [1, 15] 115% | viability [1, 16] 115% | viability [1, 17] 115% | viability [1, 18] 120% | viability [1, 19] 119% | viability [1, 20] 118% | viability [1, 21] 106% | viability [1, 23] 108% | viability [1, 26] 115% | viability [1, 27] 104%
5190: cell count [12]

CC(C)(OCc1nn(Cc2ccccc2)c2ccccc12)C(=O)O
-0.561: z-score [13, 34]
inactive: outcome [2] | outcome [3] | outcome [4] | outcome [5] | outcome [6] | outcome [7] | outcome [8] | outcome [9] | outcome [10] | fold change [11, 29] 0.935 | z-score [13, 33] -0.401
0.724: fold change [11, 30]
9310: cell count [11, 31]
9960: cell count [11, 32]

Cc1cccc(-c2[nH]ncc2-c2ccc3ncccc3n2)n1
9850 and 8880: cell count [11, 31]
10200 and 9960: cell count [11, 32]
inactive: outcome [2] | outcome [3] | outcome [4] | outcome [5] | outcome [6] | outcome [7] | outcome [8] | outcome [9] | outcome [10] | fold change [11, 29] 0.969 and 0.891 | z-score [13, 33] -0.572 | z-score [14] -0.39
0.111: z-score [13, 34]
0.983 and 0.417: fold change [11, 30]

COc1ccc(-c2cc3c(C)nc(N)nc3n(C3CCC(OCCO)CC3)c2=O)cn1 (stereo not given)
1320: cell count [11, 32]
948: cell count [11, 31]
active: AC50 [2] 661 nM | AC50 [3] 418 nM | AC50 [4] 590 nM | AC50 [5] 13.2 nM | AC50 [6] 468 nM | AC50 [7] 235 nM | AC50 [8] 1180 nM | AC50 [9] 934 nM | IC50 [10] 1320 nM
-2.85: z-score [13, 34]
0.958: fold change [11, 30]
inactive: fold change [11, 29] 0.719 | z-score [13, 33] 1.34
